Bioassay records from PubChem.
TDP1 cell CPT: growth inhibition of DT40 Tdp1-/-;hTDP1 cells with camptothecin (screen for TDP1 inhibitors); chicken DT40 Tdp1-/-;hTDP1 cells + 20 nM CPT, ATP luminescence, 48 h; Potency, µM (titrated, usually from 46.2 µM), without a hit: top-dose activity change, negative = growth inhibition, hits mostly inhibitors; hit rate 12% among 420,000; AID 686979; also: potency is read from the fitted curve at half-maximal effect; nearly all actives have a fitted effect of over 55% in size
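Chicken DT40 Tdp1-/- cells complemented with human TDP1, 400 cells/well, exposed to compounds plus 20 nM camptothecin for at least 48 h at 37 C; viability read as ATP content by CellTiter-Glo luminescence.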
IL1B secr inh: blocks inflammasome-driven IL-1 beta release; hit rate 4.7% among 360,000; THP-1 LPS/ATP IL-1B secretion, AlphaLISA, 16 h; stronger effect = lower value; activity change, % at 57.5 µM; in the data active = activity change below about -50%; inconclusive = mostly about -30% to -49%
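THP-1 cells pretreated 1 hr with compounds (up to 57.5 uM final), then stimulated with LPS (250 ng/mL final) plus ATP (1.25 mM final); secreted IL-1B measured by AlphaLISA after 16 hr, decreased signal indicating inhibition.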
HT1080 IDH1KD tx: HT-1080 IDH1 knockdown cell toxicity (counter line) | HT-1080 IDH1 knockdown viability, ATP luminescence, 48 h | Potency, µM (doses to about 46.1 µM), for the others: at the highest dose activity, negative = toxicity, hits mostly cytotoxic | hit rate 2% among 360,000 | AID 686971;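 also: potency is read from the fitted curve at half-maximal effect; 0% = DMSO wells and -100% = cell-free medium wells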
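After a 2 h attachment period, IDH1KD HT-1080 cells took pin-transferred compound for 48 h at 37 °C; ATP-based luminescence after 10 min room-temperature reagent incubation reported viability.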
DT40 TDP1 no CPT: qHTS for Inhibitors of human tyrosyl-DNA phosphodiesterase 1 (TDP1): qHTS in cells in absence of CPT; DT40 Tdp1-/- hTDP1 cells, no CPT, ATP luminescence, 48 h; Potency, µM (highest dose often 46.2 µM), inactives show top-dose activity change, negative = growth inhibition, actives largely listed as inhibitors; hit rate 15% among 420,000; also: potency is read from the fitted curve at half-maximal effect; nearly all actives have a fitted effect of over 55% in size
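Growth kinetics read by CellTiter-Glo luminescence after ≥48 hr at 37 °C. Cells: DT40 Tdp1-/- stably carrying human TDP1, 400 per well, compound exposure in the absence of CPT (DMSO vehicle).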
HT1080NT lethal: kills 2HG-producing HT-1080-NT fibrosarcoma cells | HT-1080-NT fibrosarcoma viability, CellTiter-Glo ATP luminescence, 48 h | Potency, µM (titrated, usually from 46.1 µM), inactives show at the highest dose activity, negative = less viability, hits mostly cytotoxic | hit rate 1.6% among 360,000 | AID 686970;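 also: NT is the 2HG producing partner of a matched IDH1 knockdown line; potency is read from the fitted curve at half-maximal effect; 0% = DMSO-treated cells and -100% = media-only wells without cells; nearly all actives have a fitted effect of over 55% in size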
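750 cells/well, RPMI + 5% FBS; 2 h settle, compound pin-transfer, 48 h at 37 degrees C. CellTiter-Glo 10 min RT, luminescence. Normalized to DMSO and media-only wells.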
12-LOX inh: inhibitors of human 12S-lipoxygenase ALOX12 | P18054 | purified 12hLO, xylenol orange hydroperoxide absorbance | Potency, µM (top dose mostly 108 µM), without a hit: at the highest dose activity change, negative = inhibition, most hits filed as inhibitors | hit rate 1.1% among 580,000 | AID 1671190; also: potency is read from the fitted curve at half-maximal effect
Target sequence (P18054 whole entry, looked up): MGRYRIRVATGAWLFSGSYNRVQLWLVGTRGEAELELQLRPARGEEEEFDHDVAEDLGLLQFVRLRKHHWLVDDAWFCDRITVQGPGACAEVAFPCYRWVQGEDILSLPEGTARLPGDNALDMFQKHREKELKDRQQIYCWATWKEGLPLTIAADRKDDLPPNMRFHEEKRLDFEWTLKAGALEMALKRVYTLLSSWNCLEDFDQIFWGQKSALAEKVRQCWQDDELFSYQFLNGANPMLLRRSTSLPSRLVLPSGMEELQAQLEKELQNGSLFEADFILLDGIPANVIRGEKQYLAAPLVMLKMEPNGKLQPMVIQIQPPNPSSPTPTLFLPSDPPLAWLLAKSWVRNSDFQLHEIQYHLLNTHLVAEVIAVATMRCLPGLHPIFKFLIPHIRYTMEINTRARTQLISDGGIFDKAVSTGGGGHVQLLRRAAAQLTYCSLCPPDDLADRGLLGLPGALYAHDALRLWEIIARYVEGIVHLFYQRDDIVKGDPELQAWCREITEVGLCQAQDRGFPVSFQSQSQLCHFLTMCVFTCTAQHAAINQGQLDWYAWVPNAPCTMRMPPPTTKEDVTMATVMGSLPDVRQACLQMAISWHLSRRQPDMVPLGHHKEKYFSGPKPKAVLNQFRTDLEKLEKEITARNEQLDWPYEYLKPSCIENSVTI
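Purified human 12hLO (150 nM final) in 25 mM Hepes, 0.01% Triton X-100, pH 7.0 was preincubated 15 min at room temperature with compound. Then 40 uM arachidonic acid was added, 30 min. Hydroperoxide was read by Fe-XO absorbance ratio 573/405 nm.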
The depositor's hits bear a star; u = inconclusive; x = not tested or not shown; ! = a repeat was not active; [ ] = dose if it differs, or a comment. Shown is part of a subset that was picked to be rich in hits. Unless noted, calls follow the shape of the dose curve; as a rule, active = well fitted curve in the direction sought with a large enough effect; inconclusive = small, poorly fitted or top-dose-only effect, or another doubt; inactive = no such curve, though single readings can be large; an effect the other way counts as inactive or inconclusive. Unless noted, % is scaled to controls: 0 for no effect and ±100 for the full control effect.

SMILES	TDP1 cell CPT	IL1B secr inh	HT1080 IDH1KD tx	DT40 TDP1 no CPT	HT1080NT lethal	12-LOX inh
COc1cc(-n2c(=S)[nH]c3ccccc3c2=O)c(Cl)cc1Cl	u	0	u	26µM*	u	u
COc1ccc(CNC(=O)CCC(=O)N2C[C@H]3C[C@H](C2)c2cccc(=O)n2C3)cc1OC	8%	21	4%	1%	5%	2%
O=c1[nH]c(CN2CC=C(c3ccccc3)CC2)nc2cc(C(F)(F)F)ccc12	u	25	-1%	u	-7%	488%
COc1ccccc1C(=O)Nc1ccc2nc(SCC(=O)N(C)c3ccccc3)sc2c1	18µM*	x	x	12µM*	x	0%
CSCC(=O)Nc1ccc2n(c1=O)C[C@H]1C[C@@H]2CN(C(=O)c2ccccc2)C1	x	x	x	x	x	11%[176 µM]
Cc1cccc(-n2c(/C=C/c3cn(C)c4ccccc34)nc3ccccc3c2=O)c1	6.5µM*	x	x	9.2µM*	x	u
Cc1[nH]c2ccccc2c1CCN	-29%	-4	-7%	u	-15%	-6%
Cn1ncnc2c(=O)n(C)c(=O)nc1-2	0.21µM*	-108*	1µM*	0.29µM*	0.52µM*	u
CC(=O)NCCNC(=O)[C@H]1CN2CC[C@H]1C[C@@H]2Cn1cc(COc2ccccc2)nn1	x	x	x	x	x	0%[176 µM]
C#C[C@H]1CN2CC[C@H]1C[C@@H]2CNCc1ccc(F)c(F)c1	x	x	x	x	x	49%[176 µM]
C[C@H]1O[C@@H](O[C@H]2[C@@H](O)C[C@H](O[C@H]3[C@@H](O)C[C@H](O[C@H]4CC[C@@]5(C)[C@H](CC[C@@H]6[C@@H]5CC[C@]5(C)[C@@H](C7=CC(=O)OC7)CC[C@]65O)C4)O[C@@H]3C)O[C@@H]2C)C[C@H](O)[C@@H]1O	0.3µM*	-76*	0.15µM*	0.3µM*	0.21µM*	x
CCc1cccc(CC)c1N(COC)C(=O)CCl	21µM*!	-19	x	u	x	-7%
CC(C)CCNC(=O)c1c(N)n(CC2CCCO2)c2nc3ccccc3nc12 (configuration not stated)	26µM*	u	u	29µM*	u	u
O=C(CCn1nc(-c2ccc(Cl)cc2)ccc1=O)N1CCC2(CC1)OCCO2	-17%	-4	0%	-9%	-2%	-5%
COc1ccc(-c2cc([C@H]3CN4CC[C@H]3C[C@@H]4CNS(=O)(=O)c3cccs3)n(C)n2)cc1	x	x	x	x	x	10%
OCC1CN(C2CCC2)CC12CCN(Cc1cccnc1)CC2 (configuration not stated)	x	x	x	x	x	133%
NC[C@H](CS(=O)(=O)O)c1ccc(Cl)cc1	22%	x	x	-1%	x	0%
Fc1ccc(CN2CCN(c3ccc(Cl)cc3)CC2)cc1	-28%	13	-12%	u	-10%	2%
c1ccc(P(c2ccccc2)c2ccccn2)cc1	5.2µM*	28	-16%	5.2µM*	u	u
C[C@H](CO)N1C[C@H](C)[C@@H](CN(C)Cc2ccc(Cl)c(Cl)c2)Oc2c(NC(=O)c3ccncc3)cccc2C1=O	21µM*	-5	0%	u	u	16%
Cc1ccccc1-c1nc2ccccc2c(=O)n1C	3%	13	10%	-8%	7%	u
CCCCn1c(=O)c(C(=O)Nc2ccc(C)cn2)c(O)c2ccccc21	13µM*	14	8%	9.2µM*	3%	x
CCCN[C@@H]1CCc2c(OC)cccc2[C@@H]1C	13%	x	x	-22%	x	5%
Cn1cc(CN2CCN(C(=O)COc3ccccc3)CC2)ccc1=O	x	x	x	x	x	48%
O=C(NC1CCCCC1)[C@H]1CN2CCC1C[C@@H]2Cn1cc(CSc2ccccc2)nn1 (some centres not stated)	x	x	x	x	x	8%
SMILES	TDP1 cell CPT	IL1B secr inh	HT1080 IDH1KD tx	DT40 TDP1 no CPT	HT1080NT lethal	12-LOX inh
COCCNC(=O)c1c(N)n(Cc2ccco2)c2nc3ccccc3nc12	u	-6	u	u	-28%	-27%
CCn1c(N)c(C(=O)NC)sc1=S	18µM*	-20	18%	16µM*	15%	u
COP(=S)(OC)Oc1ccc(S(N)(=O)=O)cc1	-7%	x	x	-4%	x	x
COC(=O)C1=C(c2ccc(-c3ccccc3)c(F)c2)C[C@@H]2CC[C@H]1N2C(=O)NCc1ccco1	7.3µM*	-16	-11%	6.5µM*	-24%	-14%
ClCCN(CCCl)c1ccc(-n2cnc3c(Cl)ncnc32)cc1	6.5µM*	-96*	23µM*	6.5µM*	u	-1%
COP(=S)(OC)Oc1ccc([N+](=O)[O-])cc1	5.8µM*	x	x	2.9µM*	x	x
C#C[C@]1(O)C=C[C@H]2[C@@H]3CCC4=CC(=O)CC[C@@H]4[C@H]3CC[C@@]21CC	15µM*	x	x	15µM*	x	x
N#Cc1ccc(-c2ccc(OC(=O)CSC(c3ccccc3)c3ccccc3)cc2)cc1	x	x	x	x	x	-23%
Cc1oc(-c2ccc(Cl)cc2)nc1CN1CCC(C(=O)NCCCN2CCN(c3cccc(Cl)c3)CC2)CC1	5.2µM*	x	x	2.6µM*	x	u
c1ccc(C2=NOC3(CCCN(CC4CCCCC4)C3)C2)nc1 (configuration not stated)	x	x	x	x	x	1%[6.33 µM]
CNC(=O)Oc1ccc(-c2cn3cc(Cl)ccc3n2)cc1	21µM*	u	-16%	u	-1%	-12%
Cc1cccc(CCN)c1	x	x	x	x	x	26%
COc1ccc(OCC(=O)N2CCN(Cc3cc(=O)n4nc(-c5ccc(OC)cc5)sc4n3)CC2)cc1	15µM*	x	x	21µM*	x	-13%
COc1ccc2c(c1)c(CCN)c(C)n2Cc1ccccc1	u	-52*	u	21µM*	u	-12%
c1csc(-c2ccc(-c3cccs3)s2)c1	x	x	x	x	x	-5%
COC(=O)C1=C(C)N[C@]2(C)C[C@H]1c1ccccc1O2	x	x	x	x	x	-9%
CNC(=O)N1N=C(c2ccc(N)cc2)c2cc3c(cc2CC1C)OCO3 (configuration not stated)	x	x	x	x	x	-25%[57.4 µM]
CN(C)c1ccc(CN2CCc3nc(N4CCN(c5ccccn5)CC4)ncc3C2)cc1	21µM*	x	x	21µM*	x	u
Cn1cc(C(=O)OCC(=O)NC(=O)NC2CCCC2)c2ccccc21	x	x	x	x	x	-9%
COC[C@H]1CCCN1C[C@H]1CN2CC[C@H]1C[C@@H]2CNC(=O)c1ccc(C(F)(F)F)cc1	x	x	x	x	x	96%[176 µM]
Cc1[nH]c2ccccc2c1CCCNC1CCCCC1	u	u	-18%	18µM*	-16%	-13%
COc1cccc(CC(=O)N2CC[C@H]3C(=O)NCCCCCN(Cc4cccnc4)[C@@H]3C2)c1	x	x	x	x	x	49%
